In PubChem BioAssay (Tox21):
Inconclusive results are not listed. Active and inactive are the calls of the source. Unless noted, calls come from the whole dose curve; as a rule, active = well fitted curve in the direction sought with a large enough effect in the repeat runs; inconclusive = weak or mixed curves; inactive = no such curve, though single readings can be large; an effect the other way counts as inactive or inconclusive.

Tests used:
[1] = qHTS RealTime-Glo MT Cell Viability Assay in HEK293 cells - 0 hour (AID 1224880); note: top concentration of the series differs between compounds; nearly all actives have a fitted effect of over 45% in size
Method in brief: (§1)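 Luminescence, which tracks viable cell number through reduction of the prosubstrate to a NanoLuc substrate, was read over continuous 37 C culture. Cells (600/well) were premixed with reagent and rested 5 h before 23 nL of compound in DMSO was pinned.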

[2] = A CellTox Green Cytotoxicity Assay to monitor cytotoxicity in HEK293 cells - 32 hour (AID 1224881); note: nearly all actives have a fitted effect of over 40% in size
Method in brief: (§2)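 Fluorescence from a DNA-binding dye excluded by viable cells was measured repeatedly in the same HEK293 wells (600 cells/well) during continuous compound exposure at 37 C. Each assay gives one read point: 0, 8, 16, 24, 32 or 40 h.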

[3] = A CellTox Green Cytotoxicity Assay to monitor cytotoxicity in HepG2 cells - 32 hour (AID 1224883); note: nearly all actives have a fitted effect of over 50% in size
Method in brief: (§3)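 Real-time cytotoxicity: fluorescence of a cell-impermeant cyanine dye binding DNA of dead HepG2 cells, measured repeatedly (0–40 h) during compound exposure at 37 C. Cells seeded 600/well with reagent, dosed after 5 h.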

[4] = A CellTox Green Cytotoxicity Assay to monitor cytotoxicity in HEK293 cells - 8 hour (AID 1224884); note: nearly all actives have a fitted effect of over 35% in size
Method in brief: as §2

[5] = qHTS RealTime-Glo MT Cell Viability Assay in HepG2 cells - 16 hour (AID 1224885); note: nearly all actives have a fitted effect of over 50% in size
Method in brief: (§4)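 HepG2 cells were seeded at 600 cells/well together with NanoLuc luciferase and a cell-permeant prosubstrate, preincubated 5 h at 37 C/5% CO2, then pin-dosed with compounds in DMSO. Nonlytic luminescence from viable cells was read at each time point.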

[6] = qHTS RealTime-Glo MT Cell Viability Assay in HEK293 cells - 24 hour (AID 1224886); note: top concentration of the series differs between compounds; nearly all actives have a fitted effect of over 50% in size
Method in brief: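 HEK293 cells were seeded at 600 cells/well together with NanoLuc luciferase and cell-permeant prosubstrate, preincubated 5 h at 37 C/5% CO2, then given compound in DMSO by pintool. Luminescence from viable-cell prosubstrate reduction was read repeatedly over 40 h.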

[7] = qHTS RealTime-Glo MT Cell Viability Assay in HEK293 cells - 8 hour (AID 1224887); note: top concentration of the series differs between compounds; nearly all actives have a fitted effect of over 50% in size
Method in brief: as §1

[8] = A CellTox Green Cytotoxicity Assay to monitor cytotoxicity in HEK293 cells - 16 hour (AID 1224888); note: nearly all actives have a fitted effect of over 35% in size
Method in brief: as §2

[9] = qHTS RealTime-Glo MT Cell Viability Assay in HepG2 cells - 0 hour (AID 1224889); note: nearly all actives have a fitted effect of over 50% in size
Method in brief: as §4

[10] = A CellTox Green Cytotoxicity Assay to monitor cytotoxicity in HepG2 cells - 8 hour (AID 1224890); note: nearly all actives have a fitted effect of over 45% in size
Method in brief: as §3

[11] = qHTS assay to identify small molecule antagonists of the estrogen receptor alpha (ER-alpha) signaling pathway using the BG1 cell line in the presence of 0.1 nM 17-beta-estradiol - cell viability counter screen (AID 1259241); note: nearly all actives have a fitted effect of over 40% in size
Method in brief: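 Viability in VM7Luc4E2 cells after 22 hr compound exposure under 0.1 nM 17beta-estradiol stimulation, by CellTiter-Fluor.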

[12] = qHTS assay to identify small molecule antagonists of the androgen receptor (AR) signaling pathway using the MDA cell line in the presence of 0.5 nM R1881 - cell viability counter screen (AID 1259242); note: nearly all actives have a fitted effect of over 45% in size
Method in brief: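 Live-cell protease activity was measured by CellTiter-Fluor fluorescence after 30 min. Before that, MDA-kb2 MMTV-luciferase cells had 16 hr at 37C without CO2, exposed to test compounds and 0.5 nM R1881 final.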

[13] = biological target: Estrogen receptor (Homo sapiens) (UniProt P03372); assay: qHTS assay to identify small molecule antagonists of the estrogen receptor alpha (ER-alpha) signaling pathway using the BG1 cell line in the presence of 0.1 nM 17-beta-estradiol (AID 1259244); note: nearly all actives have a fitted effect of over 50% in size
Method in brief: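 Luciferase luminescence (ONE-Glo, 30 min at room temperature) was read after 22 hr at 37C exposure to compounds plus 17beta-estradiol at 0.1 nM final. Cells were VM7Luc4E2 with endogenous ER-alpha and an ERE-driven luciferase, pre-cultured 5 days in hormone-depleted medium.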

[14] = qHTS assay to identify small molecule phospholipidosis (PLD) inducers (AID 1259344; active = well fitted curve in the direction sought with a large enough effect; an effect the other way counts as inactive or inconclusive)
Method in brief: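 Read-out is LipidTOX Red fluorescence (ex 595/em 615) imaged in HepG2 cells after 24 h compound exposure at 37 C, with Hoechst nuclear counterstain (ex 352/em 461) allowing per-cell normalisation.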

[15] = qHTS assay to identify small molecule HDAC inhibitors (AID 1259364); note: top concentration of the series differs between compounds; nearly all actives have a fitted effect of over 45% in size
Method in brief: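 Luminescence read after 30 min room-temperature HDAC-Glo incubation measures cellular class I/II HDAC activity. Compounds were applied for 2 hr at 37 C to HCT-116 wild-type cells seeded the day before.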

[16] = qHTS assay to identify small molecule HDAC inhibitors - cell viability counter screen (AID 1259365)
Method in brief: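 Cytotoxicity was gauged in wild-type HCT-116 cells after a brief 2hr treatment with DMSO-dissolved compounds at 37C and 5% CO2, using CellTiter-Glo luminescence developed for 30min at room temperature.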

[17] = qHTS assay to identify small molecule agonists of the sonic hedgehog signaling (Shh) pathway - cell viability counter screen (AID 1259366); note: nearly all actives have a fitted effect of over 50% in size
Method in brief: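 Stable Gli1-Luc NIH/3T3 clone, 2,000 cells/well. Compound exposure 24hr at 37C. Read-out: CellTiter-Fluor fluorescence.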

[18] = qHTS assay to identify small molecule antagonists of the sonic hedgehog signaling (Shh) pathway - cell viability counter screen (AID 1259367); note: nearly all actives have a fitted effect of over 55% in size
Method in brief: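 Fluorescence read-out (CellTiter-Fluor, 1 hr at 37C) taken after 23 hr compound treatment of 3T3 Gli1-Luc cells stimulated with conditioned medium. Cells were seeded at 2,000 per well and pre-incubated 4 hr.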

Measured: Potency

Chain of Estrogen receptor (Homo sapiens) (P03372 whole entry, looked up): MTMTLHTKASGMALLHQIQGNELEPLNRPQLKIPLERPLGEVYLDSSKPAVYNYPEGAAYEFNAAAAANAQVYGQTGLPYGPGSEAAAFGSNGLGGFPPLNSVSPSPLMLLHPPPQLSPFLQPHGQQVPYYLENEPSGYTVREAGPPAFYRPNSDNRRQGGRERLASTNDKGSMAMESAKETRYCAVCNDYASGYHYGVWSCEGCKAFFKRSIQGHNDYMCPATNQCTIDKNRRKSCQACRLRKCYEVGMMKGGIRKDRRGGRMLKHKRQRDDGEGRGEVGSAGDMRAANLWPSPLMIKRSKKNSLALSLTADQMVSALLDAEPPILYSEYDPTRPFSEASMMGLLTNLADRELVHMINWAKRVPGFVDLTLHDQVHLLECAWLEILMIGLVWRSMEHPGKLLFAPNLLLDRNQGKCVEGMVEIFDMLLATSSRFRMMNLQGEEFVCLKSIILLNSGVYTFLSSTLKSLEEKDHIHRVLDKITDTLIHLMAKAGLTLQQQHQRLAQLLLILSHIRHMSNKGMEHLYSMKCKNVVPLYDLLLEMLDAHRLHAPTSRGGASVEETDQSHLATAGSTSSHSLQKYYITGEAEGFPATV

Oc1c(Br)cc(Br)cc1Br
not listed: [18]
inactive: all other assays above

CN(C)NC(=O)CCC(=O)O
not listed: [13] | [14]
inactive: all other assays above

NNc1ccccc1
not listed: [13] | [18]
inactive: all other assays above

N#Cc1cccc(C#N)c1
not listed: [4] | [13] | [14] | [18]
inactive: all other assays above

Cc1ccc(N)cc1
not listed: [13] | [14]
inactive: all other assays above

CC(=O)C1CCOC1=O (stereo not drawn)
not listed: [4] | [13] | [14]
inactive: all other assays above

CCCCCCCCCCCCCCCCCC(=O)O
not listed: [13] | [14] | [18]
inactive: all other assays above

Oc1ccc(Cl)cc1
not listed: [13] | [18]
inactive: all other assays above

CN(C)C(=O)Nc1cccc(C(F)(F)F)c1
not listed: [13] | [14]
inactive: all other assays above

Cc1cc(O)ccc1Cl
not listed: [4]
inactive: all other assays above

Cc1cccc(C)c1N
not listed: [14]
inactive: all other assays above

ClCCOCCCl
not listed: [4] | [13] | [14] | [18]
inactive: all other assays above

OCCCCO
not listed: [4] | [13] | [14]
inactive: all other assays above

Nc1cc(Cl)cc(Cl)c1
not listed: [4] | [13] | [14]
inactive: all other assays above

Cl/C=C/Cl
not listed: [4] | [14] | [18]
inactive: all other assays above

O=S(=O)(O)OOS(=O)(=O)O
not listed: [4] | [13] | [14] | [18]
inactive: all other assays above
